Compound activity: PubChem BioAssay, National Center for Advancing Translational Sciences (NCATS)
FH mod = Identification of activators of human fumarate hydratase by quantitative high-throughput screening | Potency, µM (top dose mostly 79.9 µM), without a hit: at the highest dose activity change, negative = inhibition, usual class: inhibitors | AID 1347055, 2019 | 0.22% of 54,000 active | FH coupled MDH/diaphorase resazurin fluorescence, 15 min | Fumarate hydratase, mitochondrial (Homo sapiens), P07954; also: potency is read from the fitted curve at half-maximal effect; % is scaled to controls: 0 for no effect and ±100 for the full control effect; the screen sought activators but most active calls are inhibition curves; nearly all actives have a fitted effect of over 45% in size
Target sequence (P07954 whole entry, looked up): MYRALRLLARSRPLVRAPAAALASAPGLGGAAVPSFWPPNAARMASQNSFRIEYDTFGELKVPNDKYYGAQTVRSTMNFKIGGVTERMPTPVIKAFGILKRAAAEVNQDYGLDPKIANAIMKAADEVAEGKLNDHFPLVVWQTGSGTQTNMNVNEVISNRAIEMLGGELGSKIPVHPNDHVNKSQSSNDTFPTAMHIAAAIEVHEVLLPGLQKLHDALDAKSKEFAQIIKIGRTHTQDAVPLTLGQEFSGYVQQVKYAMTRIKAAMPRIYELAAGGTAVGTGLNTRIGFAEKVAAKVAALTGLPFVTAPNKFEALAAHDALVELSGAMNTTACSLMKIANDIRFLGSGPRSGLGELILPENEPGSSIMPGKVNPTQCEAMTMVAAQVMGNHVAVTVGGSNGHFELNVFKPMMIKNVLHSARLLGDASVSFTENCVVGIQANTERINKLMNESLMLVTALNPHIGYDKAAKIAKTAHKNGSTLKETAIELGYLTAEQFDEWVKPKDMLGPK
HTT promoter inh = inhibits huntingtin promoter activity; HEK293 HTT promoter firefly luciferase reporter, 24 h; Potency, µM (series often up to 57.5 µM), for the others: at the top dose activity change, negative = inhibition, usual class: inhibitors; 0.93% of 48,000 active; also: potency is read from the fitted curve at half-maximal effect; nearly all actives have a fitted effect of over 50% in size
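Firefly luciferase readout (Dual-Glo, 10 min RT) after 24 h, 37 °C compound exposure (final up to 57.5 uM) of HEK293 reporter cells cultured 24 h beforehand; PTC124 at 50 uM final as control inhibitor; activity scaled vehicle 0%, zero RLU -100%.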
PMP22 txn = modulates PMP22 transcription in S16 Schwann cells. 2% of 43,000 active. Potency, µM (top dose mostly 57.5 µM), for inactives: at the highest dose activity change, negative = inhibition, most hits filed as inhibitors. AID 1508649. S16 Pmp22-F2sN Schwann cells, FLuc/NLuc coincidence luminescence, 24 h; active = clear falling dose curves in both reporters; inconclusive = both reporters move, but less clearly or upward; inactive = either reporter flat; the % is the NLuc reporter signal; also: potency is read from the fitted curve at half-maximal effect; % is scaled to controls: 0 for no effect and ±100 for the full control effect
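qHTS, 1536-well. Cells seeded, compounds added by pin tool, 24 h 37C. Nano-Glo reagent 1 (lysis/FLuc), 10 min RT, read; Stop&Glo, 10 min RT, read NLuc.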
mTORC1 inh = inhibitors of mTORC1 signaling in Tsc2-/- p53-/- MEF cells. AID 493208. Tsc2-/- p53-/- MEF, phospho-rpS6 immunofluorescence/PI, 24 h. Potency, µM (highest dose often 38.3 µM), for the others: at the top dose activity change, negative = inhibition, most hits filed as inhibitors. 0.78% of 44,000 active;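 also: potency is read from the fitted curve at half-maximal effect; plate controls were DMSO for no effect and rapamycin for full effect; nearly all actives have a fitted effect of over 50% in size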
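Tsc2-/-, p53-/- MEFs (empty-vector stable line) in DMEM + 10% FBS were treated with compounds 24 h at 37 degree Celsius, fixed, and immunostained for phospho-rpS6 (Alexa-488) with propidium iodide counterstain. Laser-scanning cytometry gave % positive cells, normalized against 7.5 nM rapamycin and DMSO.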
S16 viability = S16 Schwann cell cytotoxicity | S16 Pmp22-F2sN Schwann cells viability, CellTiter-Glo, 24 h | Potency, µM (doses to about 57.5 µM), without a hit: top-dose activity change, negative = cytotoxicity, most hits filed as cytotoxic | 0.48% of 43,000 active; also: potency is read from the fitted curve at half-maximal effect; % is scaled to controls: 0 for no effect and ±100 for the full control effect; nearly all actives have a fitted effect of over 65% in size
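S16 Schwann cells carrying the Pmp22-F2sN reporter, seeded in 1536-well format, were exposed to library compounds for 24 h at 37C. Viability was read as CellTiter-Glo luminescence after 15 min at room temperature.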
HTT-AS promoter = HTT-AS promoter activation; 0.24% of 48,000 active; HEK293 HTT-AS promoter firefly luciferase reporter, 24 h; response scale: percent change from vehicle, -100% = no light; Potency, µM (titrated, usually from 57.5 µM), for the others: at the highest dose activity change, positive = activation, actives largely listed as activators; also: potency is read from the fitted curve at half-maximal effect; nearly all actives have a fitted effect of over 55% in size
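HEK293 luciferase promoter-reporter cells (2,500/well) plated 24 h, then compounds added at up to 57.5 uM final for 24 h at 37 °C. Firefly luminescence by Dual-Glo, normalized to vehicle (0%) and zero RLU (-100%).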
NLuc sat counter = inhibits NanoLuc at saturating substrate, PMP22 counter-screen | shares compounds with PMP22 txn | Secreted NLuc enzyme (filtered S16 cell medium), Nano-Glo luminescence | Potency, µM (doses to about 57.5 µM), inactives show at the highest dose activity change, negative = inhibition, usual class: inhibitors | 4% of 690 active | AID 1508638; also: potency is read from the fitted curve at half-maximal effect; % is scaled to controls: 0 for no effect and ±100 for the full control effect
NLuc Km counter = counter-screen for PMP22 expression modulators: NanoLuc inhibition at Km; shares compounds with PMP22 txn; secreted NLuc enzyme, coelenterazine luminescence, Km conditions; Potency, µM (series often up to 57.5 µM), inactives show top-dose activity change, negative = inhibition, most hits filed as inhibitors; 5% of 690 active; AID 1508639; also: potency is read from the fitted curve at half-maximal effect; % is scaled to controls: 0 for no effect and ±100 for the full control effect
FLuc ctr PMP22 = firefly luciferase enzyme inhibition artifact for PMP22 screen; shares compounds with PMP22 txn; purified P. pyralis FLuc, luminescence, 10 min; Potency, µM (top dose mostly 57.5 µM), for inactives: at the highest dose activity, negative = inhibition, usual class: inhibitors; 690 tested, under 10 active; AID 1508640; also: % of control where 0% means no effect
S16 viab conf = confirmation of cytotoxicity in S16 Pmp22-F2sN Schwann cells (luciferase reporters placed in the Pmp22 gene); shares compounds with PMP22 txn; S16 Schwann cells viability, CellTiter-Glo ATP luminescence, 24 h; Potency, µM (titrated, usually from 57.5 µM), without a hit: top-dose activity change, negative = viability loss, actives largely listed as cytotoxic; 7% of 690 active; AID 1508641; also: potency is read from the fitted curve at half-maximal effect; % is scaled to controls: 0 for no effect and ±100 for the full control effect
PMP22 txn cnf = confirmation of modulators of PMP22 gene transcription in S16 cells | AID 1508646 | Potency, µM (titrated, usually from 57.5 µM), for inactives: at the top dose activity change, negative = inhibition, most hits filed as inhibitors | S16 Schwann cells Pmp22-F2sN, dual luciferase, 24 h | shares compounds with PMP22 txn | 22% of 690 active; active = clear falling dose curves in both reporters; inconclusive = both reporters move, but less clearly or upward; inactive = either reporter flat; the % is the FLuc reporter signal; also: potency is read from the fitted curve at half-maximal effect
PMP22 prot conf = rat PMP22 protein level modulation, confirmatory; shares compounds with PMP22 txn; 95 tested, under 10 active; S16 Schwann cells Pmp22-HiBiT, luminescence, 48 h; Potency, µM (series often up to 27.9 µM), for the others: at the highest dose activity change, negative = inhibition, most hits filed as inhibitors
Target sequence (P25094 whole entry, looked up): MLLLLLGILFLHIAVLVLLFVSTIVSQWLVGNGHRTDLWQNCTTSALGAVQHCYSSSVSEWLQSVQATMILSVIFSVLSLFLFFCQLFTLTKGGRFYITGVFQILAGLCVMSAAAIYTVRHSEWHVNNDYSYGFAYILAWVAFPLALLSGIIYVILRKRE
Active calls of the source: *; u = inconclusive; x = not tested or not shown; [ ] = remark or other dose. A selection: hits, their analogues and other compounds. The true share with any hit is near 3.3%. Unless noted, calls follow the shape of the dose curve; as a rule, active = well fitted curve in the direction sought with a large enough effect; inconclusive = small, poorly fitted or top-dose-only effect, or another doubt; inactive = no such curve, though single readings can be large; an effect the other way counts as inactive or inconclusive.

SMILES	FH mod	HTT promoter inh	PMP22 txn	mTORC1 inh	S16 viability	HTT-AS promoter	NLuc sat counter	NLuc Km counter	FLuc ctr PMP22	S16 viab conf	PMP22 txn cnf	others
O=C(NC[C@H](O)CN1CCc2ccccc2C1)c1ccnc(NC2CCC2)c1	9.8%	x	x	x	x	x	x	x	x	x	x
CCCCOc1ccc(C(C)NC(=O)c2cccc(Nc3nc4ccccc4n4nnnc34)c2)cc1 (centres undefined)	1.1%	-4.2%	5.32µM*	1.6%	u	-4.3%	-7.8%	5.4%	-8.4%	27.3µM*	10.3µM*
Cc1ccc(-c2c(C)n3c4c(=O)n(C)c(=O)n(C)c4nc3n2-c2cccc(O)c2)cc1	-18.4%	-12.7%	16µM*	-1.3%	7.5%	-16.2%	u	u	-4.7%	-6.4%	u
COc1ccc(-c2cc(C(F)(F)F)n3nc(C)c(-c4ccccc4)c3n2)cc1OC	10.3%	-6.5%	10.6µM*	-10.9%	22.7%	-8.8%	0.1%	2.0%	5.4%	-6.6%	u
CCCc1[nH]nc2c1C(c1cc(Cl)cc(Cl)c1O)C(C#N)=C(N)O2 (centres undefined)	2.1%	x	x	x	x	x	x	x	x	x	x
CCN1CCN(c2ccc(NS(=O)(=O)c3c(C)nc4sccn4c3=O)cc2Cl)CC1	-3.7%	15.8µM*	8.91µM*	-17.2%	-12.7%	-45.4%	-6.7%	-0.6%	-12.2%	u	-21.7%
O=C(Nc1nc2ccc(F)cc2s1)c1nc(S(=O)(=O)Cc2ccccc2F)ncc1Cl	-3.2%	u	9.46µM*	u	u	-43.8%	-19.6%	u	2.0%	u	12.9µM*
Nc1nc(SCc2ccc([N+](=O)[O-])cc2)c2ncn([C@@H]3O[C@H](CO)C(O)[C@H]3O)c2n1 (some centres undefined)	-11.3%[53.3 µM]	x	x	x	x	x	x	x	x	x	x
COc1ccnc2[nH]cc(C(=O)C(=O)N3CCN(C(=O)c4ccccc4)CC3C)c12 (centres undefined)	3.2%	x	x	x	x	x	x	x	x	x	x
Cc1ccc(NC(=O)/C(C#N)=C/c2cc(C)n(-c3ccc(Br)cc3)c2C)cc1C	-12.1%	-18.5%	11.9µM*	3.2%	-9.9%	-85.3%	0.2%	-2.3%	-2.1%	7.7%	u
COc1cc(C)c(C(=O)NC2C(C)OC(OC3CCC(C)C4C3C=C(C)C3/C(C)=C\CC/C(C)=C/C5(C)C=C(C(=O)O)C(C)CC56OC(=O)/C(=C(\O)C34C)C6=O)C(O)C2(C)O)c(O)c1 (centres undefined)	8.6%[20.6 µM]	x	x	x	x	x	x	x	x	x	x
CN1C2CCC1CC(OC(=O)[C@H](CO)c1ccccc1)C2 (some centres undefined)	4.1%	x	x	x	x	x	x	x	x	x	x
Fc1ccc(N2CCN(c3ncnc4onc(-c5ccc(Cl)cc5)c34)CC2)cc1	-9.9%	u	-6.1%	0.5%	-7.4%	-25.4%	x	x	x	x	x
O=C(NCCSc1c(-c2ccccc2)[nH]c2ccccc12)c1ccc(S(=O)(=O)N2CCOCC2)cc1	-16.8%	u	9.46µM*	-16.8%	-27.0%	-29.3%	-13.5%	-15.6%	7.3%	-19.8%	-8.9%
O=C(Nc1ccccc1F)c1nc(SCc2ccc(F)cc2)ncc1Cl	-18.8%	-1.0%	-4.9%	1.7%	11.2%	-11.3%	x	x	x	x	x
C=C1C(O)CC2C(C(=O)O)=COC(O[C@@H]3O[C@H](COC(=O)/C=C/c4ccc(O)cc4)[C@@H](O)[C@H](O)[C@H]3O)C12 (some centres undefined)	-0.7%[53.3 µM]	x	x	x	x	x	x	x	x	x	x
CCCn1ccc2c(OCC(=O)Nc3ccccc3C(=O)OCC)cccc2c1=O	8.4%	-23.4%	14.1µM*	-8.7%	-0.5%	-36.5%	-6.5%	3.3%	-9.9%	2.5%	u
O=C(CCS(=O)(=O)c1ccc(Br)s1)Nc1cc(C(F)(F)F)cc(C(F)(F)F)c1	u	u	20µM*	-28.6%	u	-48.0%	0.2%	-14.4%	-4.0%	u	u
CC(=O)Nc1ccc(-c2nnc3n(CC(C)C)c(=O)c4ccccc4n23)cc1	-5.8%	4.2%	u	-18.2%	-15.6%	19.2%	u	-0.3%	8.1%	-27.4%	-1.8%
COc1ccccc1-c1cc2nc(C)c(CCC(=O)NCCc3cccc(C)c3)c(C)n2n1	-20.9%	u	u	-0.1%	20.7%	-59.9%	x	x	x	x	x
COc1ccccc1N1CCN(CCCNC(=O)c2nnc(Cc3c(F)cccc3Cl)o2)CC1	-3.8%	-25.6%	13.4µM*	-8.3%	-2.7%	-19.3%	-1.0%	0.7%	10.0%	-9.4%	-23.2%
CCCC(NC(=O)/C(C#N)=C/c1cccc(Br)n1)c1ccccc1 (centres undefined)	-10.0%	x	x	x	x	x	x	x	x	x	x
CC1CCCN(S(=O)(=O)c2ccc(N3CCCCS3(=O)=O)cc2)C1 (centres undefined)	0.4%	-28.1%	u	0.0%	-3.6%	-11.4%	-3.8%	0.8%	-2.3%	8.2%	17.1%
CC1CCN(S(=O)(=O)c2ccc3ncn(CC(=O)Nc4ccccc4C(F)(F)F)c(=O)c3c2)CC1	-25.9%	-29.0%	u	3.0%	0.1%	-34.2%	-11.7%	1.5%	5.3%	-11.5%	-14.7%
C/C(=C\Cc1c(O)c(Cl)c(C)c(C=O)c1O)CC/C=C(\C)[C@H]1CC(=O)C(C)(C)O1	-0.1%[53.3 µM]	x	x	x	x	x	x	x	x	x	x
CC(C)Cn1c(=O)c2ccccc2n2c(-c3ccc(Br)cc3)nnc12	-8.2%	-9.2%	3.6%	-19.1%	-25.4%	-16.3%	x	x	x	x	x
